Screening data as filed in PubChem.
PrP 5UTR inh: suppresses PrP 5' UTR mRNA reporter expression; inhibition, % (test concentration not listed); cell-based PrP 5' UTR mRNA reporter, plate reader; 0.35% of 340,000 active; in the data active = inhibition above about 52%
GDH-TPI counter-1: counter-screen for M. tuberculosis FBA inhibitors: GDH-TPI coupled enzymes. AID 588335. inhibition, % at 4.8 µM. GDH-TPI coupled enzyme counterscreen, NADH absorbance. 1.2% of 360,000 active; in the data active = inhibition above about 30%
Mtb hypoxia inh: Mtb hypoxia fluorescent reporter inhibition | fluorescence inhibition, % (no concentration beside the values) | M. tuberculosis hypoxia-regulated fluorescent reporter, fluorescence | 0.1% of 300,000 active | AID 1159583; in the data active = fluorescence inhibition mostly above about 23%, no sharp cut-off; inactive = mostly below about 17%
Mtb FBA inh: Mtb fructose-bisphosphate aldolase inhibition. purified M. tuberculosis FBA, fluorescence read-out. P9WQA3. inhibition, % at 1 µM. 2.3% of 360,000 active. AID 588726
Target sequence (P9WQA3 whole entry, looked up): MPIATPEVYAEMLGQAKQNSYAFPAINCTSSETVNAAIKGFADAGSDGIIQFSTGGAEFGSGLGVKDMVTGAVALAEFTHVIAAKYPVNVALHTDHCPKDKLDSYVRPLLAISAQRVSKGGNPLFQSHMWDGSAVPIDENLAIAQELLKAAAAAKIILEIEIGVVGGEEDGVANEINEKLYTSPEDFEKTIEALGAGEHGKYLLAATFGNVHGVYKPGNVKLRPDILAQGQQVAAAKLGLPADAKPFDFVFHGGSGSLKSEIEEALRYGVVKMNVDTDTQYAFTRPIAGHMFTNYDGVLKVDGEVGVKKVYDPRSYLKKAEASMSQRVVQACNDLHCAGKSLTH
Yp Topo-I inh: Y. pestis Topo-I inhibition via cleavage products; AID 504884; Y. pestis Topo-I cleavage product accumulation, plate reader; 0.064% of 360,000 active; activity, % at 10 µM; in the data active = activity above about 50%, passing the limit was not always enough
PrPC surface inh: reduces human prion protein on the cell surface; cell surface PrPC, TR-FRET read-out; inhibition, % at 13.8 µM; 0.43% of 370,000 active; AID 720596; in the data active = inhibition above about 24%
Mtb FBA inh conf: Mtb FBA inhibition, confirmed | shares compounds with Mtb FBA inh | purified M. tuberculosis FBA, fluorescence read-out | inhibition, % at 1 µM | 78% of 5,600 active | AID 651616
GDH-TPI counter-2: counter-screen for M. tuberculosis FBA inhibitors: GDH-TPI coupled enzyme inhibition | shares compounds with Mtb FBA inh | GDH-TPI coupled enzyme counterscreen, fluorescence | inhibition, % at 1 µM | 81% of 5,600 active | AID 652141; in the data active = inhibition above about 10%
A number is an active result; i = inactive; nt = no result shown; + = active, no number. In the library only some 3.8% were active in any assay of this set; here they are far more common. Rule as the data show it, unless noted: active = inhibition above about 27%; inactive = the rest.

SMILES	PrP 5UTR inh	GDH-TPI counter-1	Mtb hypoxia inh	Mtb FBA inh	Yp Topo-I inh	PrPC surface inh	Mtb FBA inh conf	GDH-TPI counter-2
CS(=O)(=O)c1ccccc1C(=O)Nc1ccc(-c2nc3ccccc3[nH]2)cc1	i	i	i	i	i	i	nt	nt
CCN(C(=O)c1cc(Cl)ccc1OC)c1ccccc1C	i	i	i	i	i	i	nt	nt
COc1ccc(-c2sc(C(=O)c3ccc(Cl)cc3Cl)cc2CC(=O)O)cc1	i	i	i	45	i	i	73	55
Cc1cc(C(=O)NN=C2CC(=O)CC(C)(C)C2)c(C)n1-c1ccc(F)cc1	nt	nt	i	nt	nt	nt	nt	nt
C=CCNC(=O)/C(C#N)=C/c1c(N2CCN(c3ccc(OC)cc3)CC2)nc2c(C)cccn2c1=O	i	i	i	46	i	i	174	158
CC(C)NC(=O)Nc1cccc2c1O[C@H](CN(C)S(=O)(=O)c1ccccc1)[C@@H](C)CN([C@H](C)CO)C2=O	i	i	nt	39.0	i	i	59.2	61.3
COC(=O)c1ccc2c(c1)c(C#Cc1ccccc1)c(-c1ccccc1)n2C	i	i	nt	40	i	i	i	i
CCN(CC)C(=O)COc1ccc2c3c(c(=O)oc2c1)CCCC3	i	i	i	50	i	i	40	41
c1ccc2c(c1)[nH]c1c(N3CCN(C4CCCCC4)CC3)ncnc12	i	i	i	33	i	i	40	22
Cc1ccc(-n2c(C)cc(C=NNC(=O)CC(=O)NC(C)C)c2C)cc1	nt	nt	i	nt	nt	nt	nt	nt
Oc1ccccc1C=NNc1nn[nH]n1	nt	nt	i	nt	nt	nt	nt	nt
CCOCCCNC(=O)c1cc2c(=O)n(CC)c3ccccc3c2s1	i	i	i	59	i	i	+	+
CC1=C(C(=O)Nc2ccccc2C(=O)NC2CCC(C)CC2)SCCO1 (stereo unspecified)	i	i	i	37	i	i	i	17
O=[N+]([O-])c1ccc(O)c(C=NNc2ccccn2)c1	nt	nt	i	nt	nt	nt	nt	nt
CCCCc1nc(N2CCOCC2)c(C#N)c2c1COC(C)(C)C2	i	i	nt	35	i	i	i	i
C=CCNC(=O)c1cc2c(=O)n3cccc(C)c3nc2s1	i	i	i	93.1	i	i	164.8	133.2
CCC(C)Sc1ccc(C2N[C@@](CC(C)C)(C(=O)OC)C3C(=O)N(CC)C(=O)C23)cc1 (stereo partly specified)	nt	nt	i	nt	nt	nt	nt	nt
CC1(C)Cc2c(C#N)c(SCCO)nc(N3CCOCC3)c2CO1	i	i	i	i	i	i	nt	nt
CC(C)c1ccc(-n2nc3ccc(N)cc3n2)cc1	i	i	i	71	i	i	101	67
CCn1cc(C(=O)NCc2ccccc2)c(=O)c2cc(F)c(N3CCN(C(=O)c4ccco4)CC3)cc21	i	i	nt	i	i	i	nt	nt
CC(C)(C)Sc1ccc2nc3c(n2c1)CCCC3	i	i	i	30	i	i	95	56
CN(Cc1ccccc1)C(=O)c1ccc(NC(=O)Cc2ccc(NC(=O)C3CCCN(C(=O)C4CCCC4)C3)cc2)cc1 (stereo unspecified)	i	i	i	i	i	i	nt	nt
Cc1cc(N2CCOCC2)nc2ccc(NC(=O)CCC(=O)N3CCN(c4ccccc4)CC3)cc12	i	i	i	i	i	i	nt	nt
COc1ccc(C(=O)NCc2cccnc2)cc1	i	i	i	i	i	i	nt	nt
CC(=O)Nc1nnc(-c2ccco2)o1	i	i	i	i	i	i	nt	nt
SMILES	PrP 5UTR inh	GDH-TPI counter-1	Mtb hypoxia inh	Mtb FBA inh	Yp Topo-I inh	PrPC surface inh	Mtb FBA inh conf	GDH-TPI counter-2
COc1ccc(-c2cc(C(=O)N(C)CC(=O)Nc3cccc(F)c3)c3ccccc3n2)cc1	i	i	i	54	i	i	115	83
CCC(=O)c1ccccc1OCCCn1cncn1	i	i	i	27	i	i	112	84
Cc1ccc(/C=C/c2nnc(-c3cccs3)o2)cc1	i	i	i	i	i	i	nt	nt
Cc1cc(=O)oc2c3c4c(cc12)OCCN4CCC3	i	i	i	76	i	i	66	66
CCN1CC2C3C(=O)N(C)C(=O)C3[C@](CC)(C1=O)N2C(=O)c1ccc(C)cc1 (stereo partly specified)	nt	nt	i	nt	nt	nt	nt	nt
COc1ccc(-c2oc3cccnc3c2/C=C/c2ccc(OC)c(OC)c2)cc1	i	i	nt	94	i	i	+	195
CCC(CC)C(=O)Nc1ccncc1	nt	nt	i	nt	nt	nt	nt	nt
O=C(CCC(=O)N/N=C/c1ccco1)N/N=C/c1ccco1	nt	i	nt	29	i	i	76	64
COc1cccc(CNC(=S)Nc2ccc3c(c2)c(=O)n(C)n3Cc2csc(C)n2)c1	nt	i	nt	i	i	i	nt	nt
CC(Oc1ccc2c3c(c(=O)oc2c1)CCC3)C(=O)NCC1CCC(C(=O)O)CC1 (stereo unspecified)	i	i	nt	i	i	i	nt	nt
CC1(C(=O)Nc2ccc3c(c2)OCO3)Cc2c(-c3ccc4c(c3)OCO4)ccnc2O1 (stereo unspecified)	nt	i	nt	i	i	i	nt	nt
COc1cc2c(cc1NC(=S)Nc1cccc3ccccc13)oc1ccccc12	i	i	i	105	i	i	+	187
C/C(=N\O)c1ccc2c3ccccc3n(C)c2c1	i	i	nt	44	i	i	+	169
CCc1nnc(NC(=O)C2CCN(S(=O)(=O)c3ccc(C)cc3)CC2)s1	i	i	i	i	i	i	nt	nt
Cc1cc(C)c(C(O)c2ncc(-c3ccccc3C)[nH]2)c(C)c1 (stereo unspecified)	nt	i	nt	i	i	i	nt	nt
COc1ccc2oc(C(=O)OCC(=O)N3CCCC3=O)c(C)c2c1	i	i	i	45	i	i	73	36
CCOc1ncnc2c1[nH]c1ccccc12	i	i	i	37	i	i	35	28
CN1CC=C2C(C#N)=C(N)C(C#N)(C#N)C(Cc3ccccc3)C2C1 (stereo unspecified)	i	i	i	32	i	i	164	151
COc1ccc(C2C(C(=O)N3CCOCC3)=C(C)NC3=C2C(=O)CC(C)(C)C3)c(OC)c1 (stereo unspecified)	i	i	i	58	i	i	+	+
Fc1cccc2sc(Nc3nnc(-c4ccco4)o3)nc12	i	i	i	32.7	i	i	197.7	166.3
COc1ccc(N(CC(=O)NN=Cc2ccco2)S(=O)(=O)c2ccccc2)cc1	nt	nt	i	nt	nt	nt	nt	nt
O=c1nc(-c2ccccc2)c2ccccc2[nH]1	i	i	nt	i	i	i	nt	nt
CCOC(=O)N1CCN(C(=O)COc2ccc3c(c2)C(=O)CC2(CCN(C(C)=O)CC2)O3)CC1	i	i	i	63	i	i	139	120
COC(=O)c1ccc(NC(=S)NC2CC3CCC2C3)cc1 (stereo unspecified)	i	i	i	37	i	i	86	64
CC=NNC(=O)CNC(=O)CNC(=O)c1ccccc1	nt	nt	i	nt	nt	nt	nt	nt
SMILES	PrP 5UTR inh	GDH-TPI counter-1	Mtb hypoxia inh	Mtb FBA inh	Yp Topo-I inh	PrPC surface inh	Mtb FBA inh conf	GDH-TPI counter-2
CCN(CC)CCNS(=O)(=O)c1ccc2c3c(cccc13)C(=O)N2	i	i	i	54	i	i	61	60
CN1CC2C(c3ccc(C(F)(F)F)cc3)C3(c4ccc(C#N)cc4)CC2(C3)C1c1ccccc1 (stereo unspecified)	nt	nt	i	nt	nt	nt	nt	nt
CC(=O)Nc1ccc(S(=O)(=O)NCCNS(=O)(=O)c2ccc(NC(C)=O)cc2)cc1	i	i	i	i	i	i	nt	nt
CC1(C)OC(=CC=Nc2ccc(Cl)cc2)OC1(C)C	i	i	i	48.8	i	i	+	+
CC(C)Oc1ccc2c3c(c(=O)oc2c1)CCC3	i	i	i	76	i	i	86	72
CC1CCC2C(C1)Nc1c(C(=O)O)cccc1C2(C)C (stereo unspecified)	i	i	i	77	i	i	i	11
O=c1oc2ccc3ccccc3c2cc1-c1nc2ccccc2o1	i	i	i	46.5	i	i	73.3	67.4
